# Reference: the supplement of paper PMC10037445
# In all, about 2,900 compounds were measured (“IRF Lucia reporter activity, fold change vs agonist alone”: median about 0.9, highest 2% from about 2.8 on). Shown is part of a subset that was picked to be rich in the highest values.
# What was measured:
# RAW-Dual [1] = assay: IRF Lucia reporter activity, fold change vs agonist alone; cytotoxicity flag (confluency mask): not cytotoxic; higher = enhanced IRF activity
# Procedure, shortened: (§1)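 RAW-Dual macrophages (50,000 cells/well in DMEM, 384-well plates) received 50 nL of library stock by pin tool, then a PRR agonist 1 h later, and were kept at 37 °C, 5% CO2. After 20 hours, supernatant was read for IRF by QuantiLuc luminescence and for NF-κB by QuantiBlue absorbance at 620 nm. Reporter activity is fold change over agonist-alone wells. Cytotoxic wells had IncuCyte confluency below 70% of agonist controls in both mask sets.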
# RAW-Dual [2] = assay: IRF Lucia reporter activity, fold change vs agonist alone; higher = enhanced IRF activity; settings: agonist: MPLA (TLR4) […]
# Procedure, shortened: as §1
# RAW-Dual [3] = assay: IRF Lucia reporter activity, fold change vs agonist alone; cytotoxicity flag (confluency mask): cytotoxic (confluency <70% of control); higher = enhanced IRF activity
# Procedure, shortened: as §1
# [4] = agonist: 3'3'-cGAMP (STING) 10 ug/mL
# [5] = library stock concentration (final ~1000-fold dilution): 10 mM, cytotoxicity flag (confluency mask): not cytotoxic
structure (smiles),measurement,setting,value
Cc1cnc(Nc2ccc(F)cc2Cl)nc1-c1c[nH]c(C(=O)NC(CO)c2cccc(Cl)c2)c1 (stereo not drawn) (library stock concentration (final ~1000-fold dilution): 10 mM),IRF Lucia reporter activity,RAW-Dual [1]; [4],0.474
same,IRF Lucia reporter activity,RAW-Dual [1]; agonist: LPS (TLR4) 0.1 ug/mL,1.16
CN1CCc2c(c3ccccc3n2Cc2ccc(C(=O)NO)cc2)C1.Cl,IRF Lucia reporter activity,RAW-Dual [2]; [5],5.65
CN1CCc2c(c3ccccc3n2Cc2ccccc2)C1.CN1CCc2c(c3ccccc3n2Cc2ccccc2)C1.O=S(=O)(O)c1cccc2c(S(=O)(=O)O)cccc12,IRF Lucia reporter activity,"RAW-Dual [2]; library stock concentration (final ~1000-fold dilution): 2 mM, cytotoxicity flag (confluency mask): not cytotoxic",1.25
CN1CCc2c(c3ccccc3n2Cc2ccccc2)C1.CN1CCc2c(c3ccccc3n2Cc2ccccc2)C1.O=S(=O)(O)c1cccc2c(S(=O)(=O)O)cccc12 (library stock concentration (final ~1000-fold dilution): 2 mM),IRF Lucia reporter activity,RAW-Dual [1]; [4],1.04
same,IRF Lucia reporter activity,RAW-Dual [1]; agonist: LPS (TLR4) 0.1 ug/mL,1
CN1CCc2c(c3ccccc3n2Cc2ccc(C(=O)NO)cc2)C1.Cl (library stock concentration (final ~1000-fold dilution): 10 mM),IRF Lucia reporter activity,RAW-Dual [1]; [4],1.18
same,IRF Lucia reporter activity,RAW-Dual [1]; agonist: LPS (TLR4) 0.1 ug/mL,4.79
CN1CCc2c(c3ccccc3n2Cc2ccc(C(=O)NO)cc2)C1 (library stock concentration (final ~1000-fold dilution): 10 mM),IRF Lucia reporter activity,RAW-Dual [1]; [4],0.943
same,IRF Lucia reporter activity,RAW-Dual [1]; agonist: LPS (TLR4) 0.1 ug/mL,1.19
COc1ccc(CC(=O)Nc2nc3c(s2)CCc2ccccc2-3)cc1OC (library stock concentration (final ~1000-fold dilution): 10 mM),IRF Lucia reporter activity,RAW-Dual [1]; [4],0.989
same,IRF Lucia reporter activity,RAW-Dual [1]; agonist: LPS (TLR4) 0.1 ug/mL,0.961
COc1cccc(C=NCCN=Cc2cccc(OC)c2[O-])c1[O-].[Cl-].[Mn+2],IRF Lucia reporter activity,RAW-Dual [2]; [5],0.946
COc1cccc(C=NCCN=Cc2cccc(OC)c2[O-])c1[O-].[Cl-].[Mn+2] (library stock concentration (final ~1000-fold dilution): 10 mM),IRF Lucia reporter activity,RAW-Dual [1]; [4],1.06
same,IRF Lucia reporter activity,RAW-Dual [1]; agonist: LPS (TLR4) 0.1 ug/mL,0.762
CN1c2ccccc2C(=O)Nc2cnc(Nc3ccc(N4CCC(O)CC4)cc3)nc21 (library stock concentration (final ~1000-fold dilution): 10 mM),IRF Lucia reporter activity,RAW-Dual [1]; [4],0.137
same,IRF Lucia reporter activity,RAW-Dual [1]; agonist: LPS (TLR4) 0.1 ug/mL,0.438
CCOc1cc(N2CCC(O)CC2)ccc1Nc1ncc2c(n1)N(C)c1ccccc1C(=O)N2C,IRF Lucia reporter activity,RAW-Dual [2]; [5],0.32
Cc1nc(Nc2cnn(C3CCNCC3)c2)nc2c1N(C)C(=O)c1cc3ccccc3cc1N2C (library stock concentration (final ~1000-fold dilution): 10 mM),IRF Lucia reporter activity,RAW-Dual [3]; [4],1.96
same,IRF Lucia reporter activity,RAW-Dual [3]; agonist: LPS (TLR4) 0.1 ug/mL,3.05
Cc1nc(Nc2cnn(C3CCNCC3)c2)nc2c1N(C)C(=O)c1cc3ccccc3cc1N2C,IRF Lucia reporter activity,"RAW-Dual [2]; library stock concentration (final ~1000-fold dilution): 10 mM, cytotoxicity flag (confluency mask): cytotoxic (confluency <70% of control)",3.71
CCOc1cc(N2CCC(O)CC2)ccc1Nc1ncc2c(n1)N(C)c1ccccc1C(=O)N2C (library stock concentration (final ~1000-fold dilution): 10 mM),IRF Lucia reporter activity,RAW-Dual [1]; [4],0.518
same,IRF Lucia reporter activity,RAW-Dual [1]; agonist: LPS (TLR4) 0.1 ug/mL,0.253
